Data published in PubChem BioAssay (NCI).
The panel holds about 79,000 compounds, 15% with a hit somewhere; the sample as a whole holds those more often. Values without a mark were called inactive. Calls of active or inactive are those of the source. Rule as the data show it: active = growth inhibition above about 70%; inactive = the rest. *1 amine or outer side, *2 acyl side, *3 side chain or, on linkers, in order; H or OH if unused. Where a SMILES comes first, the peptide text is derived from it. The star is where a group is joined. γGlu = O=C(O)[CH](CCC(=O)[*:2])N[*:1]; NHOH = ON*

Test: NCI Yeast Anticancer Drug Screen. Data for the mlh1 rad18 strain (AID 175)
Conditions: S. cerevisiae mlh1 rad18 strain growth inhibition; at 50.0 µM; stronger effect = higher value
Method in brief: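 Vehicle-treated cultures served as the reference for growth inhibition in a yeast strain carrying DNA damage repair alterations exposed to each compound.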

Row | Structure (SMILES) | growth inhibition
1 | CCSC(OC(C)=O)C(Nc1ccc([N+](=O)[O-])cc1[N+](=O)[O-])C(OC(C)=O)C(OC(C)=O)C(COC(C)=O)OC(C)=O (stereo not given) | 24.9%
2 | O=C1NC2Cc3ccccc3C(C2)O1 (stereo not given) | 11.8%
3 | Fc1ccc2c(c1)Nc1ccccc1S2 | -14.6%
4 | CNc1ccc(Br)cc1[N+](=O)[O-] | -15.4%
5 | NCCS/C=C/C(=O)Oc1ccc(Br)cc1 | 53.9%
6 | Cc1nn2c(-c3ccccc3)cnnc2c1-c1ccccc1 | -10.8%
7 | CCCCCCCCCCCCCCSc1ccc2ccccc2c1 | -20.3%
8 | CC(C(=O)O)/C(=C\c1ccc2c(c1)OCO2)C(=O)O (stereo not given) | 16.8%
9 | O=C(O)CC(NC(=O)C(CC(=O)OCc1ccccc1)NC(=O)OCc1ccccc1)C(=O)OCc1ccccc1 (stereo not given) | 36.6%
10 | C=C(C)C1CCC2(C)CC3C(=C)CC(O)C(O)C3(C)CCC12 (stereo not given) | 89.5% (active)
11 | O=c1ccn(Cc2ccccc2)c(=O)[nH]1 | 21.9%
12 | Oc1cc(CN2CCOCCOCCOCCOCC2)c(O)cc1CN1CCOCCOCCOCCOCC1 | -14.1%
13 | O=c1[nH]c(=O)c2ncn(-c3ccc(Cl)cc3)c2[nH]1 | -8.3%
14 | OC(c1ccc(Cl)cc1)c1nc2ccccc2[nH]1 (stereo not given) | 33.5%
15 | COc1cc(OC)c2nccc(NCCCN(C)C)c2c1[N+](=O)[O-] | 4.75%
16 | CSc1n[nH]c(NC(=O)c2ccccc2Cl)n1 | 7.95%
17 | C1CCC(C(CCCCC(C2CCCCC2)C2CCCCC2)C2CCCCC2)CC1 | -2.6%
18 | CC(=O)NC(c1ccc(F)cc1)(c1ccc(F)cc1)C(F)(F)F | 40.9%
19 | CCC(O)C(C)CO (stereo not given) | -46.9%
20 | COC(=O)c1cc(C(=O)OC)c(CC(=O)C(=O)Nc2ccc(Cl)c(C(F)(F)F)c2)nc1CC(=O)C(=O)Nc1ccc(Cl)c(C(F)(F)F)c1 | -17.9%

Row | Structure (SMILES) | growth inhibition
21 | CN1C/C(=C\C=C\c2ccccc2)C(=O)/C(=C/C=C/c2ccccc2)C1 | 0.2%
22 | O=C(OCC(OC(=O)c1ccccc1)C1CC(C(O)C2CCCCC2)C(=O)O1)c1ccccc1 (stereo not given) | 30.6%
23 | CC(COc1ccccc1)OC=O (stereo not given) | 8.65%
24 | NC(CCC(=O)NC(CCC(=O)NO)C(=O)NCC(=O)O)C(=O)O (stereo not given) (γGlu-Glu(NHOH)-Gly-OH; configuration not given here) | -42.5%
25 | COC(=O)C1=C(C(=O)OC)C2(C(=O)OC)OC1(OC)C(C1(C(=O)OC)C(C(=O)OC)=C1C(=O)OC)=C2C(=O)OC (stereo not given) | 9.7%
26 | CCN(CC)c1ccc(NC(=S)Nc2cccc(C(F)(F)F)c2)c(C)c1 | 19.2%
27 | C/C(=N/O)c1ccc[nH]1 | 0.3%
28 | CC(NC(=O)OC(C)(C)C)C(=O)C(N)=O (stereo not given) | -11.5%
29 | CCOC(CN1CCCCC1)OCC | 6.65%
30 | O=Cc1c(O)nc[nH]c1=O | -7.7%
31 | COc1ccc2c(c1)CCC1C2CCC2(C)C(=O)C(n3cnc4c(SC)ncnc43)CC12 (stereo not given) | 46.9%
32 | CC(C)(O)/C(=N/O)c1ccc(-c2ccccc2)cc1 | 10.8%
33 | C=CCN=C(N)SCCN(CCSC(N)=NCC=C)C(N)=O | 13.1%
34 | COc1cccc(NC(=O)CC(=O)N2N=C(C)C(N=Nc3ccc(S(=O)(=O)c4ccc(N=NC5C(=O)N(C(=O)CC(=O)Nc6cccc(OC)c6)N=C5C)cc4)cc3)C2=O)c1 (stereo not given) | 29.1%
35 | Cn1c(-c2ccccc2)nc(-c2ccccc2)[n+]1[O-] | 28.6%
36 | Cc1cccc(O)c1C(=O)O | -0.25%
37 | COc1cc(OC)c(NC(=O)NC(C)(C)C)cc1Cl | 23.4%
38 | CCOC(=O)c1nc2ccc(C(F)(F)F)cc2nc1NCc1ccc(F)cc1 | -48.2%
39 | CN(C)CCCNC=O | 23.6%
40 | Nc1nc(N)c2nc(CNc3ccc(C(=O)NC(CCCNC(=O)c4ccccc4C(=O)O)C(=O)O)cc3)cnc2n1 (stereo not given) | -9.95%
